# Test results taken from ChEMBL document CHEMBL3988442, “University of Dundee, Small-Polar-MMV Screening Library” (2021).
# About 1,000 (1.4%) of roughly 69,000 compounds showed an effect of 50% or more. The sample as a whole holds a higher share of strong results than the screen did.
# Tested on: Leishmania donovani
# Assay: Leishmania intramacrophage assay
# Assay type: functional, organism-based
# Design: scale not given: in the data most compounds retested in dose-response had high values
smiles,measurement,setting,value
CN1CCC(N(C)C[C@H]2CC[C@@H](Cc3cccc(CO)c3)O2)CC1,Percent Effect,"30.3 µM, […]",11.6%
CN1CCC(N(C)C[C@H]2CC[C@@H](Cc3ccc4occc4c3)O2)CC1,Percent Effect,"30.3 µM, […]",87.95%
CN1CCC(N(C)C[C@H]2CC[C@@H](Cc3cccc(O)c3)O2)CC1,Percent Effect,"30.3 µM, […]",81.26%
COc1ccc(C[C@@H]2CC[C@H](CN(C)C3CCN(C)CC3)O2)cc1,Percent Effect,"30.3 µM, […]",8.587%
CCN(C)C[C@H]1CC[C@@H](Cc2ccc3c(cnn3C)c2)O1,Percent Effect,"30.3 µM, […]",-0.9976%
CN1CCC(N(C)C[C@H]2CC[C@@H](Cc3ccc4c(cnn4C)c3)O2)CC1,Percent Effect,"30.3 µM, […]",38.58%
Cc1ccnn1CCC(=O)N1CCCC1c1cc2cccnc2[nH]1.Cl (stereo not given),Percent Effect,"30.3 µM, […]",-28.4%
COCCNC(=O)N1CCCCC1CNC(=O)Nc1ccccc1 (stereo not given),Percent Effect,"30.3 µM, […]",-22.22%
Cc1nc(CNC(=O)N(CCCO)C2CCc3ccccc32)oc1C (stereo not given),Percent Effect,"30.3 µM, […]",21.1%
CC(C)c1cc(C(=O)N2CC[C@@H](c3ccc4c(c3)OCO4)[C@H](O)C2)[nH]n1,Percent Effect,"30.3 µM, […]",26.43%
CCOCC1CN(Cc2cnn(C)c2)Cc2nn(C)cc21.O=C(O)C(F)(F)F (stereo not given),Percent Effect,"30 µM, 30.03 µM",-19.77%
Cc1nn(Cn2ccc(C(=O)N3CCCC3)n2)c(C)c1Cl,Percent Effect,"30.3 µM, […]",14.44%
Cc1nn(Cn2ccc(C(=O)N3CCC(C)CC3)n2)c(C)c1Cl,Percent Effect,"30.3 µM, […]",52.68%
Cc1nn(Cn2ccc(C(=O)N3CCCC(C)C3)n2)c(C)c1Cl (stereo not given),Percent Effect,"30.3 µM, […]",24.98%
Cc1cc(C(=O)NCc2cccnc2N2CCCC(O)C2)[nH]n1 (stereo not given),Percent Effect,"30.3 µM, […]",14.66%
CN(Cc1ccc(Br)c2cccnc12)S(C)(=O)=O,Percent Effect,"30.3 µM, […]",20.74%
O=C(NCCc1cccs1)NCC(O)c1cccc(F)c1 (stereo not given),Percent Effect,30 µM,0.0374%
CCCC(=O)NC1CCc2c(ccc(=O)n2Cc2csc(C)n2)C1.O=C(O)C(F)(F)F (stereo not given),Percent Effect,"30.3 µM, […]",38.16%
Cc1nc(Cn2c3c(ccc2=O)CC(NC(N)=O)CC3)cs1 (stereo not given),Percent Effect,"30.3 µM, […]",52.43%
Cc1nc(Cn2c3c(ccc2=O)CC(N)CC3)cs1 (stereo not given),Percent Effect,"30.3 µM, […]",24.76%
CCN1CC2(CC1=O)CN(Cc1ccncc1)CCN(C(=O)C(C)C)C2.O=C(O)C(F)(F)F.O=C(O)C(F)(F)F (stereo not given),Percent Effect,"30.3 µM, […]",17.44%
O=C(C[C@@H]1COC[C@H]2CN(C3CCCC3)C[C@@H]12)N1CCCCO1.O=C(O)C(F)(F)F,Percent Effect,"30.3 µM, […]",0.3497%
Cc1c[nH]c(CN(C)C(C(=O)O)c2c(F)cccc2OC(C)C)n1 (stereo not given),Percent Effect,"30.3 µM, […]",12.35%
CC(O)CN1CCC(CNCc2cccc(Br)c2)CC1 (stereo not given),Percent Effect,"30 µM, 30.03 µM",61.22%
CC(O)CN1CCC(CNCc2cccc(OC(C)C)c2)CC1 (stereo not given),Percent Effect,"30 µM, 30.03 µM",57.47%
CC(O)CN1CCC(CNCc2ccccc2C(F)(F)F)CC1 (stereo not given),Percent Effect,30 µM,19.95%
CC(O)CN1CCC(CNCc2cccc(C(=O)N(C)C)c2)CC1 (stereo not given),Percent Effect,"30.3 µM, […]",15.32%
CC(O)CN1CCC(CNCc2cccc(OC(F)(F)F)c2)CC1 (stereo not given),Percent Effect,30 µM,66.17%
CC(O)CN1CCC(CNCc2ccc(OC(F)(F)F)cc2)CC1 (stereo not given),Percent Effect,30 µM,89.6%
CC(O)CN1CCC(CNCc2cccc(Cl)c2)CC1 (stereo not given),Percent Effect,"30.3 µM, […]",14.58%
CC(O)CN1CCC(CNCc2ccccc2OC(F)(F)F)CC1 (stereo not given),Percent Effect,"30 µM, 30.03 µM",31.23%
CC(O)CN1CCC(CNCc2cccc(C(F)(F)F)c2)CC1 (stereo not given),Percent Effect,"30.3 µM, […]",35.92%
CC(O)CN1CCC(CNCc2ccc(S(C)(=O)=O)cc2)CC1 (stereo not given),Percent Effect,"30 µM, 30.03 µM",29.6%
CC(O)CN1CCC(CNCc2cccc(C(N)=O)c2)CC1 (stereo not given),Percent Effect,"30 µM, 30.03 µM",24.83%
CC(O)CN1CCC(CNCc2ccc(C#N)cc2)CC1 (stereo not given),Percent Effect,"30.3 µM, […]",-9.359%
COC(=O)c1cc(NCC(=O)NC(N)=O)cc(C(F)(F)F)c1,Percent Effect,"30.3 µM, […]",10.64%
C(=C\c1ccccc1)/CNCC1CCc2nncn2C1 (stereo not given),Percent Effect,"30.3 µM, […]",-5.474%
O=C(Nc1ccccc1F)NC1(CO)CCOCC1,Percent Effect,"30.3 µM, […]",37.09%
Cc1nc(CN2C[C@@H]3CN(C(=O)c4ccnnc4)C[C@@H]3C2=O)cs1.O=C(O)C(F)(F)F,Percent Effect,"30 µM, 30.03 µM",13.66%
CC(C)(C)n1ncc2c1CCCC2NCc1cccc2c1OCCO2 (stereo not given),Percent Effect,30 µM,39.91%
COc1c(CC2CC(C(=O)O)=NO2)c(Br)c2c(c1OC)OCO2 (stereo not given),Percent Effect,"30.3 µM, […]",9.318%
Cc1noc(CNC(=O)N2CCN(c3nc(C)c(C)s3)CC2)n1,Percent Effect,"30.3 µM, […]",0.7779%
O=C(CN1CCOC(Cn2cccn2)C1)NCc1ccco1 (stereo not given),Percent Effect,30 µM,30.39%
OC(CNC1CCOCC1)c1ccc(Cl)c(F)c1 (stereo not given),Percent Effect,"30.3 µM, […]",9.683%
CC(=O)N1CCCCC[C@@H]2[C@@H]1[C@H](c1cccc(F)c1)CN2C(=O)C1CC1,Percent Effect,"30.3 µM, […]",16.49%
Cc1nc[nH]c1-c1nccn1CCN1CCOC1=O,Percent Effect,"30.3 µM, […]",3.243%
CCOC(C)C(=O)NCCNS(C)(=O)=O (stereo not given),Percent Effect,"30.3 µM, […]",50.09%
CC(C)COC(C)C(=O)NCCNS(C)(=O)=O (stereo not given),Percent Effect,"30.3 µM, […]",50.97%
CC(C)COC(C)C(=O)NCc1ccccc1 (stereo not given),Percent Effect,30 µM,13.02%
CC(C)C(=O)NCCNC(=O)C(C)OCC(F)(F)F (stereo not given),Percent Effect,"30.3 µM, […]",28.18%
CC(CC(=O)NCCNS(C)(=O)=O)C1CCCCC1 (stereo not given),Percent Effect,"30.3 µM, […]",12.79%
CC(C)COC(C)C(=O)NCCNC(=O)C(C)C (stereo not given),Percent Effect,"30.3 µM, […]",43.81%
CCOCC(O)CN1CCN(C(=O)c2ccc(C)nc2)CC1 (stereo not given),Percent Effect,30 µM,29.83%
COc1ccc(Br)cc1CCC(=O)N1CCCC(O)C1 (stereo not given),Percent Effect,"30.3 µM, […]",6.225%
N#Cc1cccc(OCCN2CCCC(c3noc(C4CC4)n3)C2)c1 (stereo not given),Percent Effect,"30.3 µM, […]",32.43%
COCC1CN(S(=O)(=O)c2cccs2)Cc2ncnn2C1 (stereo not given),Percent Effect,"30.3 µM, […]",38.74%
Cc1ccccc1C(=O)Nc1cnn(CCN2CCOCC2)c1,Percent Effect,30 µM,17.38%
CC(C)CS(=O)(=O)Nc1ccc2c(c1)OCC(C)(C)C(=O)N2C,Percent Effect,"30.3 µM, […]",-17.18%
CCN1CC(C(=O)NCc2cccc(SC)c2)CC1=O (stereo not given),Percent Effect,"30.3 µM, […]",-29.4%
CN(C)S(=O)(=O)c1ccc(CNC(=O)C2CC(=O)N(C(C)(C)C)C2)cc1 (stereo not given),Percent Effect,"30.3 µM, […]",21.08%
CSc1ccc(CNC(=O)C2CC(=O)N(C(C)(C)C)C2)cc1 (stereo not given),Percent Effect,"30.3 µM, […]",55.18%
O=c1[nH]c(-c2ccc(F)cc2)nc2c1CCNC2,Percent Effect,"30.3 µM, […]",23.84%
O=c1[nH]c(-c2ccc(F)c(F)c2)nc2c1CCNC2,Percent Effect,"30.3 µM, […]",51.76%
O=c1[nH]c(-c2ccc(Cl)cc2)nc2c1CCNC2,Percent Effect,"30.3 µM, […]",20.84%
Cc1nc(CN2C[C@@H]3CCCO[C@@H]3[C@H](NC(=O)CC3CC3)C2)cs1.O=C(O)C(F)(F)F,Percent Effect,"30.3 µM, […]",13.13%
